Screening data: PubChem, National Center for Advancing Translational Sciences (NCATS)
TrxR1 inh: inhibitors of rat thioredoxin reductase 1; Potency, µM (series often up to 114 µM), most hits filed as inhibitors; recombinant rTrxR1, NADPH fluorescence consumption, selenite substrate; AID 588453; hit rate 1% among 390,000; O89049; note: nearly all actives have a fitted effect of over 65% in size
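Rat TrxR1 (90 nM in the dispensed reagent) was pre-reduced with 400 uM NADPH for 5 min at room temperature, then incubated with compound for 15 min. After 400 uM selenite was added, NADPH fluorescence (Ex 340/Em 450 nm) was followed for 8 min.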
RORg inh: ROR gamma (mouse) transcription inhibition; P51450; Drosophila S2 Gal4-RORgamma UAS-luciferase reporter, 20 h; Potency, µM (top dose mostly 53.6 µM), hits mostly inhibitors; hit rate 5.4% among 310,000; AID 2551; note: nearly all actives have a fitted effect of over 60% in size
Target sequence (P51450 whole entry, looked up, the tested form may be a part): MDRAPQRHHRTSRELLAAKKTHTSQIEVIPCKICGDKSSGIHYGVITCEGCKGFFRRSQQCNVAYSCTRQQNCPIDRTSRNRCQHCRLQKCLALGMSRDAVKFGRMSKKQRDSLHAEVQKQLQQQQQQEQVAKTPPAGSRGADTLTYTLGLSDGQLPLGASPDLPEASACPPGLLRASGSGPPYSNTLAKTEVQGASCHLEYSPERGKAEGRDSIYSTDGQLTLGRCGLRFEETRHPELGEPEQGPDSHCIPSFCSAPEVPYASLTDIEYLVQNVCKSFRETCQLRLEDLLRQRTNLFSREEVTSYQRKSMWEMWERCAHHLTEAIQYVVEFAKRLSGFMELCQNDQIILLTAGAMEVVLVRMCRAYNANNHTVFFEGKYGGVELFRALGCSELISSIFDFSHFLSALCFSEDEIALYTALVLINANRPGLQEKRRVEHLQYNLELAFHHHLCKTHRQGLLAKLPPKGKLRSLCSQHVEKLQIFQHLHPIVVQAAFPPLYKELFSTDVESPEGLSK
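A Gal4/UAS one-hybrid system in insect cells: metallothionein-promoter Gal4–ROR gamma fusion plus Photinus luciferase reporter. Copper sulfate 700 uM final, 20 hr ambient incubation, luminescent detection after 10 min with reagent.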
VP16 counter: Gal4-VP16 reporter inhibition counter-screen. Drosophila S2 Gal4-VP16 UAS-luciferase, luminescence, 20 h. Potency, µM (top dose mostly 53.6 µM), usual class: inhibitors. hit rate 3.5% among 310,000;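 note: Gal4-VP16 expression switched on by copper sulfate through the metallothionein promoter; nearly all actives have a fitted effect of over 50% in size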
TrxR1 substrate: substrates of rat thioredoxin reductase 1 | O89049 | purified TrxR1 substrate turnover, NADPH consumption readout | hit rate 0.01% among 390,000 | Potency, µM (series often up to 114 µM); note: nearly all actives have a fitted effect of over 50% in size
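Rat TrxR1, dispensed at 90 nM, was prereduced with 400 uM NADPH (final) for 5 min at ~22 deg C, then incubated with compound 15 min before 400 uM selenite. A first-read NADPH fluorescence drop versus no-compound background flagged substrates.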
Coupling enz: coupling enzyme interference in Giardia aldolase counter-screen; coupling enzyme system counterscreen, AmpLite Red fluorescence; activity change, negative = inhibition, % at 58.2 µM, hits read low; hit rate 0.67% among 290,000; in the data active = activity change below about -30%
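Activity here indicates interference with the coupling reaction, not aldolase inhibition. Compounds at 57.5 uM final met coupling enzymes for 10 min at RT; substrate and AmpLite Red detection followed, with a 525/598 nm fluorescence read after 20 min.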
GALK inh: galactokinase (human) inhibition; P51570; Purified GALK, Kinase-Glo residual ATP luminescence; Potency, µM (doses to about 57.5 µM), most hits filed as inhibitors; hit rate 0.007% among 270,000; AID 1868
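Human GALK (5 nM) with 35 uM ATP and 100 uM galactose in 20 mM HEPES pH 8.0, 5 mM MgCl2, 60 mM NaCl, 1 mM DTT, 0.01% BSA. After 1 h at room temperature, leftover ATP was read by Kinase-Glo Plus luminescence.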
Hits are given with their value; i = inactive; ? = inconclusive; nt = no result given; ! = not confirmed by another sample; [ ] = remark or other dose. This is a sample that favours compounds with a hit; in the whole collection about 5.9% have one here. Unless noted, calls come from the whole dose curve; as a rule, active = well fitted curve in the direction sought with a large enough effect; inconclusive = small, poorly fitted or top-dose-only effect, or another doubt; inactive = no such curve, though single readings can be large; an effect the other way counts as inactive or inconclusive.

SMILES	TrxR1 inh	RORg inh	VP16 counter	TrxR1 substrate	Coupling enz	GALK inh
CO/N=C(\c1ccccc1)c1cccnc1	i	i	i	i	i	i
Cc1ccc(-c2cc(C(F)(F)F)n3nc(C(=O)Nc4ccc(Cl)cc4Cl)cc3n2)cc1	i	nt	nt	i	nt	nt
CC(=O)c1cccc(NC(=O)c2cnn(-c3ccccc3)c2C)c1	i	3.55µM	2.24µM	i	i	i
COc1ccc(Nc2ccc(OC)cc2)cc1	i	i	i	i	-41	i
Cn1c(-c2c(N)n(C3CCCC3)c3nc4ccccc4nc23)nc2ccccc21	i	3.55µM	5.62µM	i	i	i
Cc1cccc(S(=O)(=O)Nc2ccc(C)c3c2OC(C)(C)C3)c1	i	i	?	i	-44	i
CC(C)(C)OC(=O)NCCCCCNC(=O)c1[nH]cnc1C(=O)N[C@@H](Cc1ccccc1)C(=O)OC(C)(C)C	i	nt	nt	i	nt	nt
S=C1NC(c2ccccc2)=CC(c2ccccc2)N1 (stereo not drawn)	i	3.5µM	11µM	i	i	i
Cc1cc(C2=NNC(=NC3CC3)SC2)c(C)n1-c1ccccc1F	i	1.1µM	0.71µM	i	i	i
C=C1C(=O)OC2CC1C(OC(C)=O)CC(C)=CCCC(C)=CCC[C@@]2(C)O (stereo partly drawn)	nt	5.6µM	?	nt	i	nt
O=C(C1CCN(c2ncnc3c2sc2cccc(F)c23)CC1)N1CCOCC1	i	i	i	i	i	i
CC(C)(C)c1cc[n+](/C(C(=S)Nc2ccccc2F)=C(/[O-])c2ccc3c(c2)OCCO3)cc1	i	10µM	i	i	i	i
Cc1cccc(-c2noc(CNC(=O)c3ccccc3Br)n2)c1	i	nt	nt	i	nt	nt
CCC(=O)Nc1ccc(S(=O)(=O)N2CCC(c3nc4ccccc4[nH]3)CC2)cc1	i	nt	nt	i	nt	nt
CC1=NN(C(=O)c2ccccc2Cl)C(O)(c2ccccc2)C1 (stereo not drawn)	i	6.3µM	7.1µM	i	i	i
Cc1cc(C(=O)COC(=O)c2ccc(O)cc2)c(C)n1CC1CCCO1 (stereo not drawn)	i	7.1µM	i	i	i	i
COc1cccc(C(=O)NC(=S)Nc2ccc(N(C)C)cc2)c1	20µM	3.5µM	?	i	i	i
CCc1ccccc1NC(=S)NN	nt	11.2µM	?	nt	i	i
O=C(NC(NC1CCS(=O)(=O)C1)C(Cl)(Cl)Cl)c1cccc(Cl)c1 (stereo not drawn)	i	i	i	i	i	i
O=C(NNC(=O)C1CC1)c1ccc(-c2ccccc2)cc1	i	i	i	i	i	i
C=CCNC(=O)c1cccc2c1C(=O)c1ccc(N3CCOCC3)cc1S2(=O)=O	i	nt	nt	i	nt	nt
Cn1c(=O)oc2cc(S(=O)(=O)Nc3cccc4c3CCCC4)ccc21	i	?	i	i	i	i
Cc1ccc(S(=O)(=O)NC(=S)NC2CCCCC2)cc1	3.5µM	3.2µM	14µM	i	i	i
NC(=O)Nc1nc2ccccc2[nH]1	nt	i	i	nt	nt	nt
CCOC(=O)c1ccc2c(c1)N(Cc1cc(C)ccc1C)C(=O)c1ccccc1S2(=O)=O	i	nt	nt	i	nt	nt
SMILES	TrxR1 inh	RORg inh	VP16 counter	TrxR1 substrate	Coupling enz	GALK inh
CC(=O)c1cccc(NC(=S)NCc2ccccc2)c1	i[2.29 µM]	?	i	i	i	nt
COc1ccccc1NCC(=O)N/N=C/C=C/c1ccccc1	i	?	?	i	i	i
COc1ccc(-c2cc(-c3ccco3)[nH]c(=O)c2C#N)cc1OC	16µM	i	i	i	i	i
CC1CC(C)CN(C(=O)COC(=O)Cc2c[nH]c3ccccc23)C1 (stereo not drawn)	i	nt	nt	i	nt	nt
CCn1cc(C(=O)O)c(=O)c2cc(F)c(N3CCN(C(=S)NC(=O)c4ccc(F)c(F)c4)CC3)cc21	i	?	?	i	i	i
CNc1ccc(Oc2c(F)c(F)nc(F)c2F)cc1	i	i	i	i	i	i
CCc1ccc2[nH]c(=O)c(CN(Cc3ccccc3)Cc3nnnn3Cc3ccco3)cc2c1	i	i[0.365 µM]	nt	i	i	i
O=C1CC(N2CCN(c3ccc(O)cc3)CC2)C(=O)N1c1ccc2c(c1)OCO2 (stereo not drawn)	i	i	i[10 µM]	i	i	i
COc1cc(C(=O)NNC(=O)Cc2ccc(S(=O)(=O)N3CCOCC3)s2)cc(OC)c1OC	i	i	i	i	i	i
O=S(=O)(Nc1cccc2cccnc12)c1ccccc1	i	2µM	3.55µM	i	-39.1!	i
Cc1cc(OCC(=O)N[C@@H](Cc2ccccc2)c2nc3ccccc3[nH]2)ccc1Cl	i	20µM	?	i	i	i
CC(C)(C)SC(=O)CC1NS(=O)(=O)OC2CCCCC12 (stereo not drawn)	i	i	i	i	i	nt
COCCn1c(SCC(=O)Nc2ncc(C)s2)nc2sc3c(c2c1=O)CCC3	nt	i	10µM	nt	i	i
COc1ccc(N2CCC(CNC(=O)Nc3ccc(C)c(C)c3)C2)cc1 (stereo not drawn)	i	i	i	i	i	nt
CSC(=S)N/N=C(\C)c1ccccc1	i	0.45µM	4.5µM	i	i	i
Cc1ccc(NNC(=S)Nc2ccc(C(C)C)cc2)c(C)c1	i	11µM	?	i	i	i
O=C(Nc1nc2c(s1)CCCC2)c1cc(-c2ccc3c(c2)OCO3)nc2ccccc12	nt	i	?	nt	i	i
O=C(COc1ccc(Br)cc1)Nc1ccc(C(=O)Nc2ccccc2C(=O)O)cc1	i	i	i	i	i	i
O=C(Nc1ccc2nc(-c3ccco3)c(-c3ccco3)nc2c1)N1CCCC1	?	nt	nt	i	nt	nt
S=C(Nc1ccc(N2CCOCC2)cc1)Nc1ccc2nc(-c3ccco3)c(-c3ccco3)nc2c1	2.5µM	i	i	i	i	i
Cn1c(SCC(=O)NNC(=S)Nc2ccccc2)nnc1-c1ccncc1	nt	i	i	nt	i	i
CCCCc1ccc(NC(=O)N[C@@H](C)C(=O)O)cc1	i	i	i	i	i	i
COc1cc(/C=C/C(=O)c2ccccc2O)cc(OC)c1OC	50µM	2µM	?	i	i	i
Cc1nc(NC(=O)c2ccccc2)sc1C	i	?	i	i	i	i
Cc1ccc(Nc2nc3ccccc3[nH]2)nc1	i	5.01µM	5.01µM	i	i	i
SMILES	TrxR1 inh	RORg inh	VP16 counter	TrxR1 substrate	Coupling enz	GALK inh
CCCNc1nc2c(c(=O)n(C)c(=O)n2C)n1Cc1cccc(C)c1	i	i	5µM	i	i	i
CCC(CC)NC(=O)CO/N=C/c1ccc(Cl)cc1Cl	i	i	i	i	i	i
CC(=O)c1cccc(NC(=S)NC2CCCCCCC2)c1	i	3.2µM	13µM	i	nt	i
COc1cccc(-c2c(C(=O)N/N=C(\C)c3ccco3)nnn2-c2nonc2N)c1	i	i	i	i	i	i
O=C(CNC(=O)c1cccs1)NCC(=O)OCc1ccc(Cl)cc1Cl	i	i	i	i	i	i
NNC(=S)NC1CCCCC1	i	2.8µM	7.1µM	i	i	i
COC(=O)c1ccc(NC(=O)CCS(=O)(=O)c2ccc(Br)cc2)cc1	i	i	11.2µM	i	i	i
